ChEMBL document CHEMBL4513216, “Probing the Open Global Health Chemical Diversity Library for Multistage-Active Starting Points for Next-Generation Antimalarials” (ACS Infect Dis, 2020)
The campaign covered roughly 69,000 compounds. About 8,600 (12%) showed an effect of 50% or more. The sample holds strong results, similar compounds and a random draw of the others, so the mix is not that of the screen.

system: Plasmodium berghei; assay: Screen against P. berghei liver stage (PbLuc), transformed with Luciferase, at 10uM; format: functional, HepG2; details: tested at 10 uM

Structure (SMILES)	INHIBITION
CCNc1ncc(CN2C[C@@H](C(=O)O)[C@H](C3CC3)C2)cn1	58.2%
COc1ccc(CNC(=O)Nc2cccnc2OC)cc1O	9.54%
CCCc1noc(CCCC(=O)N2CCCC2c2cnn(C)c2)n1 (stereo not drawn)	64.7%
CN(Cc1cn(CC2CCNCC2)nn1)CC1CCCCO1 (stereo not drawn)	-1.04%
COC(=O)CCc1c(C)nn(-c2nc(C)cc(=O)[nH]2)c1C	-12.6%
COc1nc2ccn(CCc3cc(O)nc(C)n3)c(=O)c2cc1C#N	58.3%
CCc1nnc(CN(C)c2cc(C)nc3c(C)c(C)nn23)o1	36.7%
CC(=O)Nc1ncc(S(=O)(=O)Nc2ccc(C)cc2)s1	77.2%
C/N=C1/c2cc3cc(OC)ccc3n2CCN1Cc1ccccc1	67.6%
Fc1cccc(CN2CCOC3(COCCN(CC4CC4)C3)C2)c1 (stereo not drawn)	81%
Cn1ccnc1CNc1nccc(-c2ncnn2C)n1	-29%
CC1(C)CC(CN2CCC3(CCC(=O)N(C4CCC4)C3)CC2)CCO1 (stereo not drawn)	6.27%
O=C(c1ccc2cc[nH]c2c1)N1CCC(Nc2cccnn2)CC1	11.4%
Cc1cc2cccc(NC(=O)N3CC[C@H]4CC[C@@H](C3)N4C)c2o1	-4.01%
CCOC(=O)N1CCN(C(=O)CCn2cccc2)CC1	35%
CN(CCCOc1ccc(F)cc1)Cc1nc2c(cnn2C)c(=O)[nH]1	39.2%
Cc1nc(C(C)C)sc1C(=O)N1CCC(C(N)=O)CC1	-49.2%
O=C(NCc1ccco1)Nc1cccc(S(=O)(=O)C(F)F)c1	42.4%
CCC(=O)N1CCCC1C(=O)N1CCC(Cc2ccc(F)cc2)CC1 (stereo not drawn)	49.4%
CCS(=O)(=O)Nc1cnn(Cc2cccc(C)c2)c1	-2.64%
O=C(N1CCCC1)N1Cc2nccn2CC(Cn2ncccc2=O)C1 (stereo not drawn)	32.2%
CCOCCN1CCC=C(C2c3nc[nH]c3CCN2C(C)=O)C1 (stereo not drawn)	36.6%
c1ccc(-c2ncc3c(n2)C2(CCN(CC4CC4)C2)COC3)cc1 (stereo not drawn)	66.2%

Structure (SMILES)	INHIBITION
Cc1ccnc(NC(=O)c2ccc(Br)o2)c1	-51.5%
CCS(=O)(=O)CCNc1nc(C2CCCC2)nc2c1cnn2C	1.93%
Cc1ccccc1C1(C(=O)N2CCCC(n3cncn3)C2)CC1 (stereo not drawn)	27.8%
COCC1CC2(CCN(Cc3cnn(C)c3)CC2)CN1c1ncccn1 (stereo not drawn)	18.5%
COC(=O)c1ccc(C(=O)N2CCCC(Nc3ccc(F)cc3)C2)cc1 (stereo not drawn)	-6.88%
O=C(c1ccc(Br)s1)N1CCN(Cc2ccc(OC(F)(F)F)cc2)CC1	79%
Cc1nccn1CCCNc1nccnc1C#N	12.9%
CCc1nc(C2CCCN2C(=O)CCCn2cncn2)no1 (stereo not drawn)	-59.4%
Cc1nc([C@@H]2C[C@H]3CN(Cc4scnc4C)C[C@H]3O2)no1	-35.2%
O=C(c1ccccc1)N1C[C@H]2CC[C@@H](C1)N(Cc1cc(F)ccc1Cl)C2	25%
Cc1ccc(OCc2occc2C(=O)N2CC[C@H](CO)[C@@H](O)C2)cc1	26.6%
Cc1ccccc1NS(=O)(=O)c1cc2c(c(C(=O)O)c1)OCCO2	35.3%
O=C(c1ccoc1)N1CCC2(CC1)C(=O)Nc1ccccc12	25.4%
NC(=O)C1(c2cnccn2)CCCN1Cc1ccc(Cl)c(F)c1 (stereo not drawn)	-6.3%
CCOc1cc(C)nc(N2CCN(C(=O)CC)CC2)n1	8.25%
OC1(CNC2CCN(c3ccccn3)CC2)CCc2ccccc21 (stereo not drawn)	7.31%
COCCNC(=O)c1cc(S(=O)(=O)N2CCCCCC2)cs1	45.6%
O=C(c1sccc1Cl)N1CCC(Cn2cc(CO)nn2)CC1	10.7%
CC1=C(C(=O)NCCc2n[nH]c3c2CCCC3)C(C)NC(=O)N1 (stereo not drawn)	-22.3%
Cc1cc(S(=O)(=O)N2CCC(S(C)(=O)=O)C2)ccc1F (stereo not drawn)	6.09%
O=C(NCc1nn(-c2ccccc2)c2c1CCC2)NC1CC1	30.2%
O=C(O)c1ccc(F)c(S(=O)(=O)N2CCOc3ccccc32)c1	32.44%
CN1CCC(NC(=O)c2cc(Br)cc(Cl)c2O)C1=O (stereo not drawn)	20%

Structure (SMILES)	INHIBITION
Cc1noc(C2CCCN(C(=O)c3ccc(Br)o3)C2)n1 (stereo not drawn)	60.5%
CC(C)N(C)Cc1cncc2c1CCN(C1CCOCC1)C2	25.6%
c1cncc(-n2cnnc2CC2CCNCC2)c1	8.08%
Cc1nc(C)n(Cc2cccc(NC(=O)NC(C)(CO)C3CC3)c2)n1 (stereo not drawn)	47.4%
CC(C)CC(=O)N1C[C@H]2CCCN(S(=O)(=O)c3ccc(Cl)s3)[C@H]2C1	-29.9%
CN(C)C(=O)[C@H]1C[C@H]2OCC[C@H]2N(Cc2ccc(F)cc2)C1	53.2%
CNS(=O)(=O)c1ccc(CNC(=O)c2c(C)oc(C)c2C)cc1	-6.14%
CC(=O)N(Cc1ncc(C)o1)C1CCN(Cc2ccccc2F)C1 (stereo not drawn)	-19.9%
CNc1ccc(C)cc1C(=O)N1CCCC2(CCNC2)C1 (stereo not drawn)	33.7%
Cc1nc(CC2CCCN(Cc3nc4ccccc4c(=O)[nH]3)C2)no1 (stereo not drawn)	45.2%
Cn1cccc1C(=O)N1CCc2c(CNS(C)(=O)=O)cncc2C1	-7.29%
CC(C)N(C)[C@@H]1CCN(Cc2nccs2)[C@H]1Cc1ccncc1	24.6%
COCCNC(=O)c1cc(S(=O)(=O)N2CCCCC2)cs1	-4.86%
Cc1cnc(C)c(N2CCN(Cc3ccc(C)c(C)c3)CC2)n1	75%
Cc1cc(C(=O)N2CCc3nc(C4CCCCN4)ncc3C2)cs1 (stereo not drawn)	-17.7%
CN(Cc1cn2ccccc2c1C#N)C1CCCN(c2cccnn2)C1 (stereo not drawn)	59.4%
C[C@@H]1CC[C@@H](C)N1C(=O)c1cc(COc2ccccc2)[nH]n1	36.7%
c1ccc(CCN2CCOC(CNc3cccnn3)C2)nc1 (stereo not drawn)	-71.2%
C1CCC(c2nnc3sc(C4CCOC4)nn23)C1 (stereo not drawn)	16.7%
C[C@H](NC(=O)C1CCCC1)c1nc2cc(-c3ccc(F)cc3)ncn2n1	58.1%
COc1ncc(CN2CCOC(Cc3cccc4ccccc34)C2)cn1 (stereo not drawn)	-31.8%
O=C(CN1C(=O)CCC1=O)NCc1cc(C2CC2)n(C2CCCC2)n1	13.9%
